Assay [1] has as its target Serine/threonine-protein kinase MARK2 (Homo sapiens) (UniProt Q7KZI7). As to conditions: at 1 µM.
The target of assay [2] is PAS domain-containing serine/threonine-protein kinase (Homo sapiens) (UniProt Q96RG2). The settings on record: at 0.1 µM.
The target is the same in assay [3]. As to conditions: at 1 µM.
Assay [4] addresses Phosphorylase b kinase gamma catalytic chain, skeletal muscle/heart isoform (Homo sapiens) (UniProt Q16816). As to conditions: at 0.1 µM.
The target is the same in assay [5]. As to conditions: at 1 µM.
Assay [6] deals with T1, Phosphorylase b kinase gamma catalytic chain, liver/testis isoform (Homo sapiens) (UniProt P15735).
T1 sequence (whole entry): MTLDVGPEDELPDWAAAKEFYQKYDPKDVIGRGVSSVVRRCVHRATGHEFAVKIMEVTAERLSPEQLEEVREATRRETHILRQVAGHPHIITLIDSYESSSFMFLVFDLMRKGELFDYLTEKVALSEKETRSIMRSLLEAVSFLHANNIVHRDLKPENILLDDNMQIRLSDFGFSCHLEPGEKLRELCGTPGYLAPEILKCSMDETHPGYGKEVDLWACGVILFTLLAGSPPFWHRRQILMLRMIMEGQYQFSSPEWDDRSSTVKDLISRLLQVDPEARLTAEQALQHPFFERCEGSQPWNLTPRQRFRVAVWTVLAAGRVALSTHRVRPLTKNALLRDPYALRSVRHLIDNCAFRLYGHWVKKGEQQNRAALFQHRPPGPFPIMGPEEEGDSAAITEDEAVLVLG
As to conditions: at 0.1 µM.

For assay [7], the target named is T1, Phosphorylase b kinase gamma catalytic chain, liver/testis isoform (Homo sapiens). As to conditions: at 1 µM.
Assay [8] concerns the target Serine/threonine-protein kinase pim-1 (Homo sapiens) (UniProt P11309). The settings on record: at 0.1 µM.
The target is the same in assay [9]. The settings on record: at 1 µM.
Assay [10] has as its target Serine/threonine-protein kinase pim-2 (Homo sapiens) (UniProt Q9P1W9). As to conditions: at 0.1 µM.
The target is the same in assay [11]. The settings on record: at 1 µM.
The target of assay [12] is Serine/threonine-protein kinase pim-3 (Homo sapiens) (UniProt Q86V86). The settings on record: at 0.1 µM.
Assay [13] shares this target. As to conditions: at 1 µM.
Assay [14] concerns the target T2, MAP kinase-activated protein kinase 5 (Homo sapiens) (UniProt Q8IW41).
T2 sequence (whole entry): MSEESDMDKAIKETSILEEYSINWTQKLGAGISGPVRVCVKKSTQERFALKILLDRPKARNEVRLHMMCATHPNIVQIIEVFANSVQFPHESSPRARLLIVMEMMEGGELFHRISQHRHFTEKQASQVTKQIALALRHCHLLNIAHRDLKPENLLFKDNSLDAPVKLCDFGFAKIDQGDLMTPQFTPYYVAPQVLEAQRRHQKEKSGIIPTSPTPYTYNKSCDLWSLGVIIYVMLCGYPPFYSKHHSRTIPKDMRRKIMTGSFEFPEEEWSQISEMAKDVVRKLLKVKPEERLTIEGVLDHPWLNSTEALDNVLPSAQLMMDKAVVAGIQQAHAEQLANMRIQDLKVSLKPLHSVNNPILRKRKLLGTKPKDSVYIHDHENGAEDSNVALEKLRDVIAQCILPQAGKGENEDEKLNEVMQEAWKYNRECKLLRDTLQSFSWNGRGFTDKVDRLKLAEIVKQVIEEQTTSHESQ
The settings on record: at 0.1 µM.

Assay [15] deals with T2, MAP kinase-activated protein kinase 5 (Homo sapiens). As to conditions: at 1 µM.
The target of assay [16] is Serine/threonine-protein kinase SIK1 (Homo sapiens) (UniProt P57059). The settings on record: at 0.1 µM.
For assay [17] the target is unchanged. The settings on record: at 1 µM.
The target in assay [18] is Serine/threonine-protein kinase SIK2 (Homo sapiens) (UniProt Q9H0K1). The settings on record: at 0.1 µM.
Assay [19] shares this target. The settings on record: at 1 µM.
In assay [20] the target is T3, Serine/threonine-protein kinase TBK1 (Homo sapiens) (UniProt Q9UHD2).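 Note: values are the mean TBK1 inhibition, taken from the GSK PKIS screening data.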
T3 sequence (whole entry): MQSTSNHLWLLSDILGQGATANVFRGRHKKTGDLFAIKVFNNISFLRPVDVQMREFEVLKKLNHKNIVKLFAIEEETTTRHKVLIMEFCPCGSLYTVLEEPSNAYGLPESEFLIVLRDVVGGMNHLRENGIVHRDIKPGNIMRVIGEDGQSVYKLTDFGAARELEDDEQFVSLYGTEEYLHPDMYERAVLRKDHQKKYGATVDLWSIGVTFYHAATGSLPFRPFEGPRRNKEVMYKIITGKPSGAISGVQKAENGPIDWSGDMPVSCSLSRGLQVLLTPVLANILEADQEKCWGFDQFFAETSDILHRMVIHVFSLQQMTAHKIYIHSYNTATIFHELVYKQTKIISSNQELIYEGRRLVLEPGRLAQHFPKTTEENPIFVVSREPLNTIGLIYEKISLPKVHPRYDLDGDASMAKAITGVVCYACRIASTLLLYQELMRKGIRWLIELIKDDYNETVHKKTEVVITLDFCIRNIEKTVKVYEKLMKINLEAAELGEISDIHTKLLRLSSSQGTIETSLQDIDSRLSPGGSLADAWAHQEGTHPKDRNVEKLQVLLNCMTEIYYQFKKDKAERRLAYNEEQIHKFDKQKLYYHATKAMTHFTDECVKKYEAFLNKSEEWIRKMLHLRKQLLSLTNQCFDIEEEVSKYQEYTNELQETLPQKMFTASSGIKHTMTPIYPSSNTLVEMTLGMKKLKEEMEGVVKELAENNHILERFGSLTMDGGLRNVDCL
As to conditions: at 0.1 µM.

SMILES strings stand for the structures. Values joined by “and” are separate entries in the source; they are usually repeats but may differ in a detail not shown here. Equal values may be shown once.

Chain of Phosphorylase b kinase gamma catalytic chain, skeletal muscle/heart isoform (Homo sapiens) (Q16816 whole entry, looked up, canonical isoform): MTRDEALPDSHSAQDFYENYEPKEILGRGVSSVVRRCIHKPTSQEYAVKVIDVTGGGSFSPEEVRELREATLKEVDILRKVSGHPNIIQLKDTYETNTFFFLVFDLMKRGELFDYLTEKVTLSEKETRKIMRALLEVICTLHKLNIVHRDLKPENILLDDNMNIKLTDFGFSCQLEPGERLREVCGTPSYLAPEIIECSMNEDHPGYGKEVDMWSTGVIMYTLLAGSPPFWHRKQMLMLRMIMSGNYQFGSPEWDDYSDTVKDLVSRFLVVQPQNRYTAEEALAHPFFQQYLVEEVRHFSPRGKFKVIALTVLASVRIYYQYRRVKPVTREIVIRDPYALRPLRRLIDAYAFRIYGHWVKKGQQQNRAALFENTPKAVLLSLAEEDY
Chain of PAS domain-containing serine/threonine-protein kinase (Homo sapiens) (Q96RG2 whole entry, the tested form may be a part): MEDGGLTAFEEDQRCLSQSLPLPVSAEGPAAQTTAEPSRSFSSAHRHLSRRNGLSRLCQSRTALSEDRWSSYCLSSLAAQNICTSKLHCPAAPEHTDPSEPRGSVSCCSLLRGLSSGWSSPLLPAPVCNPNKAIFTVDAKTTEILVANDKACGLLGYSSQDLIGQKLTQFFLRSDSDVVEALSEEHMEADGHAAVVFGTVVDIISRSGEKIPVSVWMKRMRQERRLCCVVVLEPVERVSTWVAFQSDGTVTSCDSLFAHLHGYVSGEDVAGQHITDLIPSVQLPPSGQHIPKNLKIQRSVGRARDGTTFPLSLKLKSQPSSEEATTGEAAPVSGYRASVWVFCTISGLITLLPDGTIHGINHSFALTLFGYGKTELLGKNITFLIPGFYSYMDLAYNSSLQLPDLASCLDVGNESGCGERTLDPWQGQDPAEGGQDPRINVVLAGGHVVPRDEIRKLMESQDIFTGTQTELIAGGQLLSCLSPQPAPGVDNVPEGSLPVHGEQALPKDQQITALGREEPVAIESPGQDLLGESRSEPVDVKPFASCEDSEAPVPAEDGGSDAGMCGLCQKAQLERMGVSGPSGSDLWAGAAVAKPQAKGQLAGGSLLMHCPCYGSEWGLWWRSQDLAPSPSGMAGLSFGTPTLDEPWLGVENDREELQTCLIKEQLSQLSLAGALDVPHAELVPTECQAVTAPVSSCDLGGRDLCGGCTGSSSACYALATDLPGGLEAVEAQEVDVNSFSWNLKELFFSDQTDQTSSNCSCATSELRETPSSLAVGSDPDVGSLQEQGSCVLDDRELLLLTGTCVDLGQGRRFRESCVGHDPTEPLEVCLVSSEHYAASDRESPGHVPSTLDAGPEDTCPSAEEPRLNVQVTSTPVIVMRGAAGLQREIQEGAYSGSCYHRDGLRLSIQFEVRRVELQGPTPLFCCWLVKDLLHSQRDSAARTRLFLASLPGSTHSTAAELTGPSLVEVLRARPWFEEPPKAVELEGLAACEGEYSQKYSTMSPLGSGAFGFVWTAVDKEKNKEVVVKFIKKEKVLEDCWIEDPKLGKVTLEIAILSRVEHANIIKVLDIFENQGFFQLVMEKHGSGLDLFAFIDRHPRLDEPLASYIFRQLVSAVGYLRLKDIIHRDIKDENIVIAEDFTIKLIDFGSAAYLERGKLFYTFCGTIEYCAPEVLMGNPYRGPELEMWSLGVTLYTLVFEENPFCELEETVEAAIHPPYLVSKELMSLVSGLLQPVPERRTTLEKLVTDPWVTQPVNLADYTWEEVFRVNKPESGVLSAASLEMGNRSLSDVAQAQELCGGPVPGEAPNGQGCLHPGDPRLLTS
Chain of Serine/threonine-protein kinase pim-1 (Homo sapiens) (P11309 whole entry, looked up): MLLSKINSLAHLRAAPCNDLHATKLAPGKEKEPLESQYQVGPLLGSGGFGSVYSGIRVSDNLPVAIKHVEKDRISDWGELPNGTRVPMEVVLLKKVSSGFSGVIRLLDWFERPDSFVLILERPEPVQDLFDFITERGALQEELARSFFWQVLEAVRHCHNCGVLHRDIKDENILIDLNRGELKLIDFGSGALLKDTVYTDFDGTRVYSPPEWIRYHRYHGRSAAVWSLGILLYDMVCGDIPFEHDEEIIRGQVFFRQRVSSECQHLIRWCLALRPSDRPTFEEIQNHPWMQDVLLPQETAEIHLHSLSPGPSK
Chain of Serine/threonine-protein kinase SIK1 (Homo sapiens) (P57059 whole entry): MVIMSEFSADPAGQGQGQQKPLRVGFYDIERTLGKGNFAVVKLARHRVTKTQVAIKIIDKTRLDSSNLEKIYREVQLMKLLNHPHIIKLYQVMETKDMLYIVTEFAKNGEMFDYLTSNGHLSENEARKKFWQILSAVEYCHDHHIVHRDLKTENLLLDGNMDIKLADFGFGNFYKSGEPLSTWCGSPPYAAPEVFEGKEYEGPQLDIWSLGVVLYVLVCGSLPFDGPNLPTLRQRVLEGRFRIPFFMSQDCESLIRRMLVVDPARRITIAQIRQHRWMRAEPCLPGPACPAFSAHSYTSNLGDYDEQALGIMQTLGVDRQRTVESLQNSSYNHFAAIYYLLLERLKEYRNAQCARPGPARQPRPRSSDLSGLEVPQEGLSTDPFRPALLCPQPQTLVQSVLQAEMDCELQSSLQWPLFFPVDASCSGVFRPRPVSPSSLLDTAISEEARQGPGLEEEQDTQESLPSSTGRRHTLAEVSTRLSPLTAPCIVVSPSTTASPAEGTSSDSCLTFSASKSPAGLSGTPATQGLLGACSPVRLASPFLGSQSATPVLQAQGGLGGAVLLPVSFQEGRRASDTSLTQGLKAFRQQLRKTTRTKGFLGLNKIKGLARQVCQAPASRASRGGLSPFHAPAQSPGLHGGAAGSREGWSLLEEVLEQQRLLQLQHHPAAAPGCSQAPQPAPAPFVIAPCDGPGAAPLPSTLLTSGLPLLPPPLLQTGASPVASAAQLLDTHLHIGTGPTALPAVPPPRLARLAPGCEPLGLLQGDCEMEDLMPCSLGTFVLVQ
Chain of Serine/threonine-protein kinase MARK2 (Homo sapiens) (Q7KZI7 whole entry, the tested form may be a part): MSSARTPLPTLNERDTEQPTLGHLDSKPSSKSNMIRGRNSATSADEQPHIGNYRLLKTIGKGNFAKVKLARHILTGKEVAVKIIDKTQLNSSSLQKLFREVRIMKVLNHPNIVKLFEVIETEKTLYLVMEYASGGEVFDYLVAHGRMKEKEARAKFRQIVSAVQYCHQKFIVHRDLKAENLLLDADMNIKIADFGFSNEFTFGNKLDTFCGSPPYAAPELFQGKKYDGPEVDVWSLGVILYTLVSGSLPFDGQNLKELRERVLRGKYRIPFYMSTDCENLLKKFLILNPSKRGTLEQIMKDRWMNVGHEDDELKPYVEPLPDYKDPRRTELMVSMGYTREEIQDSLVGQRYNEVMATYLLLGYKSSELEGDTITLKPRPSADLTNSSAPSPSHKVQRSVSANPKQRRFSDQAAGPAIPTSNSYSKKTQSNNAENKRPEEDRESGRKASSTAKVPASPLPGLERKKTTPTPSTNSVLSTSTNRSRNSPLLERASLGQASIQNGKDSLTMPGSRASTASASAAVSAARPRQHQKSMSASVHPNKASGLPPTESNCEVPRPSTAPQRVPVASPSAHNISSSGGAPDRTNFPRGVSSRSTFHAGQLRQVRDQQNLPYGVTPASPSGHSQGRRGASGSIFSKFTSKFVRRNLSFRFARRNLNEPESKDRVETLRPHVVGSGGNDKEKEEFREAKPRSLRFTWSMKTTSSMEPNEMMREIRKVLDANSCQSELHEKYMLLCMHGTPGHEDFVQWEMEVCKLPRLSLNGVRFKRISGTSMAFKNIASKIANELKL
Chain of Serine/threonine-protein kinase SIK2 (Homo sapiens) (Q9H0K1 whole entry, looked up): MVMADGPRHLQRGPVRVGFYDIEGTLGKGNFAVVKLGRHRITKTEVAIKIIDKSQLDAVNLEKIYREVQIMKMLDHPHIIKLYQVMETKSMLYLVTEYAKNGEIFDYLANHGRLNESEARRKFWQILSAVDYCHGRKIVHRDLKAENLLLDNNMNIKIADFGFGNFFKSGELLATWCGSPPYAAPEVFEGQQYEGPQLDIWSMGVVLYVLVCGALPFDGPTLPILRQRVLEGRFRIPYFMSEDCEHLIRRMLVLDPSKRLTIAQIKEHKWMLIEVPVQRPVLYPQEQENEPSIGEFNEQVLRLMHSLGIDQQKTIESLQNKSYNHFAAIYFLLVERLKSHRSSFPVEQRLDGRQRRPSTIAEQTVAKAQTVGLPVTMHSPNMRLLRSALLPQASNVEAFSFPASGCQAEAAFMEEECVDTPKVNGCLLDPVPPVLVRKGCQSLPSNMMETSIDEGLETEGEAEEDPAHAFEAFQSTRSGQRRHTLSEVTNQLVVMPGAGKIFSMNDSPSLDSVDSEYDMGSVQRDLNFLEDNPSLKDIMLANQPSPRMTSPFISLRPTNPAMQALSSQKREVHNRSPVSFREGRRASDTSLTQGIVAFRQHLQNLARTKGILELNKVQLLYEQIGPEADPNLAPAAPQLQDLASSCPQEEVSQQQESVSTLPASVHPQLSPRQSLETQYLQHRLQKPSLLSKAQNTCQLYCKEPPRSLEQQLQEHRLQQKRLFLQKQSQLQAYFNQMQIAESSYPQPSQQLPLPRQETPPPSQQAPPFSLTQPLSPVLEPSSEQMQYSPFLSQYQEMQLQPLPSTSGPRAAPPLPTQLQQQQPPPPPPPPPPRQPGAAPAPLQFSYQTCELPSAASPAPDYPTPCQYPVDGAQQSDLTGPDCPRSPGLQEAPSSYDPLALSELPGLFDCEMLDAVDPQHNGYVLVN

Take `COc1ccc2ncn(-c3cc(O[C@H](C)c4ccccc4C(F)(F)F)c(C(N)=O)s3)c2c1`: the inhibition was 4.83% in assay [1]; -0.55% in assay [2]; 0.78% in [3]; 1.28% in assay [4]; 3.44% in assay [5]; -1.44% in assay [6]. The inhibition in assay [7] is 0.1%; in assay [8], 1.71%; in [9] it was 7.56%; in [10], -0.14%; in assay [11] it was 0.75%; in assay [12], 1.24%. The inhibition in assay [13] was 7.53%; in assay [14] it was -0.11%; in [15] it was -0.07%; in assay [16], -1.94%; in assay [17] it was 15.9%; in assay [18], 4.06%. The results for the inhibition in [19] and in [20] were 5.38% and 1.28%, respectively.
For `CCS(=O)(=O)c1ccc(OC)c(Nc2ncc(-c3cccc(F)c3)o2)c1`, the inhibition is 2.64% in [1]; -0.05% in [2]; -0.06% in assay [3]; 6.05% in assay [4]; 24.7% in assay [5]; 6.86% in assay [6]. Also, the inhibition was 8.13% in assay [7]; 1.98% in assay [8]; 4.66% in [9]; -0.96% in [10]; 0.08% in assay [11]; 0.31% in assay [12]. For the same compound, the inhibition in assay [13] was 3.65%; in assay [14], 2.11%; in assay [15] it was 2.01%; in [16], 7.36%; in assay [17] it was 29.4%; in assay [18] it was 8.6%. Also, the inhibition amounted to 36.7% in assay [19] and 5.98% in assay [20].
Take `O=C(O[C@H]1CN[C@H](C#Cc2cc3ncnc(Nc4ccc(OCc5cccc(F)c5)c(Cl)c4)c3s2)C1)N1CCOCC1`: the inhibition in assay [1] was -1.51%; in assay [2], 0.31%; in [3], 0.78%; in assay [4] it was 6.72%; in assay [5] it was 7.76%; in assay [6], 7.04%. Besides, the inhibition was 9.85% in assay [7]; 0.79% in [8]; 0.58% in [9]; -0.36% in assay [10]; 0.28% in assay [11]; 0.37% in [12]. Besides, the inhibition in assay [13] was 1.35%; in [14] it was 2.46%; in [15], 4.32%; in [16], 2.74%; in assay [17], 9.18%; in assay [18] it was 8.56%. For the same compound, the inhibition in [19] was determined as 11.1%; in [20], 1.96%.
`O=C(Nc1n[nH]c2nnc(-c3cccnc3)cc12)C1CC1`: the inhibition in assay [1] was 1.5%; in assay [2], 1.31%; in [3] it was 0.02%; in [4], 0.1%; in [5], -0.03%; in [6] it was -1.23%. Further, the inhibition was -1.9% in assay [7]; 26.1% in assay [8]; 74.5% in assay [9]; 4.25% in assay [10]; 28.7% in assay [11]; 26.8% in assay [12]. The inhibition is 69.7% in assay [13]; 0.13% in assay [14]; -0.19% in [15]; 1.74% in assay [16]; 5.12% in assay [17]; 1.86% in assay [18]. Besides, the values for the inhibition in [19] and in assay [20] were -1.67% and 0.25%, respectively.
For `COc1c(C(N)=O)cc(-c2ccc(Cl)cc2)cc1-c1ccc(S(N)(=O)=O)cc1`, the inhibition in assay [1] is 1.57%; in [2], -2.39%; in [3], -1.49%; in assay [4] it was 0.45%; in assay [5], 3.12%; in assay [6], 3.72%. In addition, the inhibition in [7] was 5.17%; in assay [8] it was 1.83%; in [9], 2.23%; in assay [10] it was -0.64%; in assay [11], -0.88%; in [12] it was -0.2%. The inhibition in assay [13] was 0.43%; in [14], 1.35%; in assay [15], 2.31%; in assay [16], 10.7%; in assay [17], 16.1%; in [18], 8.28%. Besides, the inhibition in assay [19] came out at 6.93%; in assay [20], 4.69%.
As to `Nc1nonc1-c1nc2cnccc2n1C1CC1`, the inhibition in [1] is 17.9% and 14.9%; in assay [2], 0.62% and -0.65%; in assay [3], 1.08% and 0.92%; in assay [4], 5% and 3.93%; in [5], 7.51% and 3.48%; in assay [6], 4.1% and 2.66%. For the same compound, the inhibition is 1.15% and 2.16% in [7]; 12.4% and 13.8% in assay [8]; 56.3% and 59.1% in assay [9]; 1.57% and -2.36% in assay [10]; 11.3% and 9.18% in assay [11]; 3.94% and 4.22% in [12]. The inhibition in assay [13] was 30.6% and 32.5%; in [14], 0.67% and 1.06%; in assay [15] it was -0.55% and 4.15%; in assay [16], 6.64% and 2.66%; in assay [17], 8.35% and 5.12%; in assay [18], 0.75% and 5.71%. The inhibition was 5.93% and 2.36% in assay [19]; 7.96% and 1.98% in [20].

The term inhibition denotes the drop in the measured response relative to a control, in per cent.

These data come from ChEMBL document CHEMBL1961873, “Compounds: GSK PKIS; Assays: Nanosyn kinase panel” (2012).
